Hits are enriched below; roughly 3.7% of the tested compounds scored in any of these assays.
Wnt act: Wnt/beta-catenin pathway activators, primary screen, cell-based, plate reader, single point | activation, % at 9.35 µM | hit rate 1.2% among 300,000 | AID 743398, 2014 | Wnt/beta-catenin reporter cell assay, activator; in the data active means activation above about 30%, passing the limit was not always enough; inconclusive means no clear call, values can overlap the other calls
rRNA inh HTS: reduced GFP signal of wild-type E. coli, primary screen, bacterial rRNA inhibitor project, GFP/RFP fluorescence, OD600, single point | E. coli WT GFP vs humanized-ribosome RFP mutants, 24 h; stronger effect = lower value; DMSO median 0, no signal -100 | GFP signal change (wild-type ribosome), % (concentration not given with the values) | hit rate 1.6% among 350,000;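 active means significant combined selectivity score with lowered wild-type GFP, culture density cut under 30%, mutant RFP and density less affected; inactive means any of these conditions unmet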
MITF act: activators of MITF-driven TRPM1 promoter reporter, primary screen, cell-based, SK-MEL-5, luciferase, single point; SK-MEL-5 TRPM1-promoter luciferase, 24 h; % of positive control, neutral wells = 0; activation, % at 12.5 µM; hit rate 0.75% among 300,000; AID 588334, 2011;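 active means mean activation of at least 80% with every replicate also reaching 80%; inconclusive means mean reaches 80% but some replicate falls short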
esBAF inh: Bmi1 luciferase reporter increase in mESCs, primary screen, esBAF inhibitor project, mouse ES cells, Bmi1 luciferase knock-in, single point | 24 h; 100% = twice the neutral-well signal | reporter increase, % at 12.5 µM | hit rate 2% among 350,000 | AID 602393, 2012; in the data active means activation above about 40%; inconclusive means no clear call, values can overlap the other calls;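 further: a rise in the Bmi1 reporter signal indicates esBAF inhibition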
AF4-AF9 inh: inhibitors of AF4 peptide binding to AF9, primary screen, biochemical, AlphaScreen, biotin-AF4 peptide, FLAG-AF9, single point; hit rate 0.47% among 350,000; inhibition, % at 10 µM; AID 651704, 2012; Protein AF-9 (Homo sapiens), P42568;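 active means every replicate reaching a set inhibition limit, whatever the replicate mean, cut at about 25% in these data; inconclusive means mean inhibition reaches that limit but some replicates miss it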
Target sequence (P42568 whole entry, looked up): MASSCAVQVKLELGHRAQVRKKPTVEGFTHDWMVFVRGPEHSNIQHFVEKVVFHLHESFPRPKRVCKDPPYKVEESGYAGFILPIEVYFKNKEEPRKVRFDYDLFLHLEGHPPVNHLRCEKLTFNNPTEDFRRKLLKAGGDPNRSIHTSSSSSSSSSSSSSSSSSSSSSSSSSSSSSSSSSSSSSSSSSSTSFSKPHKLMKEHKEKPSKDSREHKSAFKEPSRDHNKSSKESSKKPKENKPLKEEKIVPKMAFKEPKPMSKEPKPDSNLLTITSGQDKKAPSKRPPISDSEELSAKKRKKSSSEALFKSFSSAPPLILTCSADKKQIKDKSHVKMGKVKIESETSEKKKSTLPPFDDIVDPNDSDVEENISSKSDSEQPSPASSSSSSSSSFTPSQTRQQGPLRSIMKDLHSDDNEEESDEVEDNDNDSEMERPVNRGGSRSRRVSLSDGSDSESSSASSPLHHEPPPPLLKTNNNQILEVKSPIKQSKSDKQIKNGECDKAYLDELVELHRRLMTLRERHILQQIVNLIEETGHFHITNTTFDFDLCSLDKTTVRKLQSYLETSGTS
Ring1 derepress: Ring1 mRNA increase in mouse ESCs, confirmation, esBAF inhibitor project, cell-based, mouse ESC, RT-qPCR, cherry-pick | fold change at 33 µM | 550 tested, under 10 active | shares compounds with esBAF inh | mouse ESC E14, Ring1 mRNA RT-qPCR fold change;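 active means Ring1 gene expression raised more than 2-fold over untreated cells in both replicates at either tested dose; inconclusive means only one replicate above 2-fold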;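 further: Ring1 transcript normalised to actin housekeeping signal by TaqMan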
esBAF Fgf4 qPCR: Fgf4 mRNA decrease in mouse ESCs, confirmation, esBAF inhibitor project, cell-based, mouse ESC, RT-qPCR, cherry-pick | shares compounds with esBAF inh | mouse ESC E14, Fgf4 mRNA qPCR fold change; stronger effect = lower value | Fgf4 expression fold change at 33 µM | hit rate 4% among 550;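 active means Fgf4 expression under 0.8 fold of control in both repeat measurements at one or both tested doses; inconclusive means under 0.8 fold in just a single repeat measurement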;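 further: Fgf4 transcript normalised to actin in duplex TaqMan qPCR; cells exposed to compound for 24 h before lysis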
Bmi1 derepress: esBAF inhibition via Bmi1 de-repression, confirmation, cell-based, RT-qPCR, mouse ESC, single point, cherry-pick. shares compounds with esBAF inh. mouse ESE14 ES cells, Bmi1 mRNA qPCR fold; stronger effect = higher value. fold change at 33 µM. 550 tested, under 10 active;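 active means Bmi1 expression fold change above 6 at either tested concentration, seen in replicate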
A549 cytotox: A549 cell cytotoxicity, cytotoxicity control, plate reader, single point, cherry-pick; shares compounds with esBAF inh; cell viability change % (negative = cytotoxic), % at 25 µM, hits read low; 550 tested, under 10 active; AID 743188, 2013; call rule not given here
HepG2 tox SP: HepG2 cell cytotoxicity, cytotoxicity control, plate reader, single point, cherry-pick; shares compounds with esBAF inh; stronger effect = lower value; activity change, negative = inhibition, % at 25 µM; hit rate 4% among 550; AID 743189, 2013; in the data active means activity change below about -50%
HEK293 tox SP: HEK293 cell cytotoxicity, cytotoxicity control, plate reader, single point, cherry-pick | shares compounds with esBAF inh | hit rate 3% among 550 | activity change, negative = inhibition, % at 25 µM, hits read low; in the data active means activity change below about -38%, passing the limit was not always enough
A number is an active result; i = inactive; ? = inconclusive; nt = no result shown.

SMILES	Wnt act	rRNA inh HTS	MITF act	esBAF inh	AF4-AF9 inh	Ring1 derepress	esBAF Fgf4 qPCR	Bmi1 derepress	A549 cytotox	HepG2 tox SP	HEK293 tox SP
O=C(CSc1ccccc1)Nc1ccc(-c2nc3ccccc3[nH]2)cc1	i	nt	i	nt	nt	nt	nt	nt	nt	nt	nt
C[C@@H]1CN([C@H](C)CO)C(=O)c2cc(C#Cc3ccccn3)cnc2O[C@H]1CN(C)C(=O)CCN1CCCCC1	nt	i	nt	i	i	nt	nt	nt	nt	nt	nt
COCCNC(=O)c1ccc2c(c1)nc(C)n2-c1cccc(Cl)c1	i	i	i	i	i	nt	nt	nt	nt	nt	nt
Cc1ccc(C(=O)Cc2ccccc2)c(O)c1	i	i	i	61.9	i	i	i	i	i	i	i
CCc1sc(C(=O)Nc2ccc3nc(C)sc3c2)cc1C	i	nt	90.3	80.0	i	i	0.61	i	i	i	i
CC1CCCN(C(=S)NCCc2ccccc2)C1 (stereo not given)	i	nt	i	i	nt	nt	nt	nt	nt	nt	nt
COc1cc(Cl)ccc1OCc1cc(C(=O)N(C)Cc2cccc3cnccc23)no1	i	i	i	71.0	i	i	i	i	i	i	i
COc1cccc(C(=O)c2cc3cc(Cl)ccc3[nH]2)c1	i	i	i	77.6	i	i	?	i	i	i	i
CCc1ccccc1N(CC(=O)NC1CCCC1)C(=O)CNC(=O)c1cccs1	i	i	i	i	i	nt	nt	nt	nt	nt	nt
Cc1ccc(NC(=O)Nc2cccc(C)n2)c(C)c1	38.9	i	i	56.3	i	i	i	i	i	i	i
COc1ccccc1C(=O)NCC(=O)Nc1ccc2c(c1)CCC2	i	i	?	72.8	i	i	i	i	i	i	i
COCCn1c(SCC(=O)Nc2cccnc2Cl)nc2ccccc2c1=O	i	i	i	i	i	nt	nt	nt	nt	nt	nt
c1ccc(CCc2nc(-c3cccnc3)no2)cc1	nt	nt	i	59.2	nt	i	i	i	i	i	i
COc1ccc(C(=O)CSc2nnn(-c3cccc(NC(C)=O)c3)n2)cc1	i	nt	nt	?	i	nt	nt	nt	nt	nt	nt
O=C1c2ccccc2CN1c1ccccc1	i	i	nt	55.0	i	i	i	i	i	i	i
CCOC(=O)C1CCCN(C(=O)COC(=O)c2cccs2)C1 (stereo not given)	i	i	i	i	i	nt	nt	nt	nt	nt	nt
CCCOc1ccccc1N/C(=N\S(=O)(=O)c1ccc(C)cc1)Nc1nc(C)cc(C)n1	nt	nt	i	i	nt	nt	nt	nt	nt	nt	nt
Cc1ccc(NC(=O)c2ccc3c(=O)n4c(nc3c2)CCC4)cc1F	52.5	i	i	66.9	i	i	?	i	i	i	i
COc1ccc(OCc2cc(C(=O)N3CCN(CC4CC4)CC3)no2)c(Cl)c1	i	i	i	i	i	nt	nt	nt	nt	nt	nt
CN(C)c1ccc(-c2csc(C(O)c3ccccc3)n2)cc1 (stereo not given)	i	i	nt	61.2	i	i	?	i	i	i	i
COC(=O)c1sccc1NC(=O)c1ccc(OC)cc1	i	nt	nt	75.8	nt	i	i	i	i	i	i
Brc1ccccc1-c1nnc(-c2cccnc2)o1	i	nt	nt	66.4	nt	i	i	i	i	i	i
O=C(C[C@@H]1C=C[C@H](NC(=O)C2CCC2)[C@@H](CO)O1)NC1CCC1	nt	i	nt	i	i	nt	nt	nt	nt	nt	nt
COc1ccc(-c2csc(C(O)c3ccc(F)cc3)n2)cc1 (stereo not given)	i	i	nt	59.7	i	i	i	i	i	i	i
CCn1c(C)nc2cc(C(=O)N/N=C/c3ccc(O)cc3)ccc21	i	i	i	nt	i	nt	nt	nt	nt	nt	nt
SMILES	Wnt act	rRNA inh HTS	MITF act	esBAF inh	AF4-AF9 inh	Ring1 derepress	esBAF Fgf4 qPCR	Bmi1 derepress	A549 cytotox	HepG2 tox SP	HEK293 tox SP
Cc1ccc(C(=O)NCC(=O)Nc2ccc3c(c2)CCC3)cc1	i	i	i	71.6	i	i	i	i	i	i	i
O=C(N/N=C/c1cccs1)c1cccc2cc[nH]c12	i	i	i	56.9	i	i	i	i	i	i	i
COc1ccc(NC(=O)COc2cc(O)c3c(c2)OC(C)(C)CC3=O)cc1	i	nt	i	i	i	nt	nt	nt	nt	nt	nt
CCc1nnc(NC(=O)c2ccc3c(=O)n4c(nc3c2)CCC4)s1	i	i	nt	58.7	i	i	i	i	i	i	i
COc1ccc(-c2cn3c(C)c(C(=O)NC(C)(C)C)sc3n2)cc1	i	i	nt	72.3	i	i	i	i	i	i	i
CN(C)c1ccc(-c2csc(C(O)c3ccc(F)cc3)n2)cc1 (stereo not given)	i	i	nt	82.0	i	i	i	i	i	i	i
COc1ccccc1C=Cc1ccnc2ccccc12	i	i	i	81.9	i	i	0.49	11.1	i	i	i
C[C@@H]1CN([C@@H](C)CO)C(=O)c2cc(Br)cnc2O[C@@H]1CN(C)C(=O)c1ccc(F)cc1	i	i	nt	i	i	nt	nt	nt	nt	nt	nt
COC(=O)c1cccc(NC(=O)c2ccc(S(=O)(=O)N(C)c3ccccc3OC)cc2)c1	i	i	nt	i	i	nt	nt	nt	nt	nt	nt
Cc1nn(Cc2c(F)c(F)c(F)c(F)c2F)c(C)c1NC(=O)c1ccc(COc2cc(Cl)ccc2Cl)cc1	i	nt	i	47.0	nt	i	i	i	i	i	i
O=S(=O)(c1ccc2ccccc2c1)N1CCN(S(=O)(=O)c2c(F)cccc2F)CC1	i	i	i	80.2	i	i	?	i	i	i	i
Cc1ccc(NC(=S)N(CCCN2CCC(C)CC2)Cc2ccco2)cc1C	i	i	i	i	i	nt	nt	nt	nt	nt	nt
COc1cc(/C=N/N(C)C)cc(Br)c1O	i	i	i	i	i	nt	nt	nt	nt	nt	nt
CC(=O)OCC(=O)N1N=C(c2ccc3ccccc3c2)CC1c1ccccc1 (stereo not given)	nt	i	i	nt	i	nt	nt	nt	nt	nt	nt
O=C(COC(=O)c1cc(S(=O)(=O)N2CCOCC2)ccc1Cl)NCc1ccc2c(c1)OCO2	i	i	nt	i	i	nt	nt	nt	nt	nt	nt
NC(=O)c1ccccc1-c1nc(-c2ccccc2)no1	nt	nt	nt	74.4	nt	i	i	i	i	i	i
